# Assay outcomes deposited in PubChem BioAssay by National Center for Advancing Translational Sciences (NCATS).
# Only a selection was taken, and hits are over-represented in it overall.
# Shiga toxin inh = A qHTS for Small Molecule Inhibitors of Shiga Toxin; Vero cells, Shiga toxin protein synthesis inhibition reporter; 9.2% of 290,000 active; inhibition, % at 38.7 µM; in the data active = inhibition mostly above about 28%, no sharp cut-off; inactive = mostly below about 43%; also: 0% is about no effect
# LASV entry inh = qHTS for Inhibitors of binding or entry into cells for Lassa Virus | AID 540256, 2011 | Lassa virus pseudotype entry inhibition, cell reporter | 1.2% of 300,000 active | Potency, µM (doses to about 37.9 µM), for inactives: at the highest dose activity change, negative = inhibition, usual class: inhibitors; calls by dose curve; tested in HEK293 cells; also: potency is read from the fitted curve at half-maximal effect; % is scaled to controls: 0 for no effect and ±100 for the full control effect; nearly all actives have a fitted effect of over 50% in size
# Cycloheximide cs = Cycloheximide Counterscreen for Small Molecule Inhibitors of Shiga Toxin; cell reporter, cycloheximide protein synthesis inhibition counterscreen; max response, %; 12% of 300,000 active; in the data active = max response mostly above about 13%, no sharp cut-off; inactive = mostly below about 14%; also: read at 38.3 µM for the half of the compounds with a filed dose; 0% is about no effect
# AMA1-RON2 inh = qHTS for Inhibitors of AMA1-RON; Towards Development of Antimalarial Drug Lead: Primary Screen | Plasmodium falciparum AMA1 (3D7) - RON2 peptide interaction | AlphaScreen AMA1-biotinylated RON2 peptide binding | Potency, µM (top dose mostly 58.2 µM), without a hit: at the top dose activity change, negative = inhibition, actives largely listed as inhibitors | 0.2% of 360,000 active | AID 720542, 2013; active = well fitted inhibition curve with a large enough effect; inconclusive = small, poorly fitted or top-dose-only effect; inactive = no such curve, though single readings can be large or run the other way;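 also: potency is read from the fitted curve at half-maximal effect; 0% = vehicle wells and -100% = peptide control; nearly all actives have a fitted effect of over 45% in size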
#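 AMA1 (3D7) with his tag at 25 nM final met compounds first, then biotinylated RON2 peptide at 25 nM; detection used donor plus acceptor beads, 10 µg/mL apiece, read by AlphaScreen after 30 min at room temperature.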
# MARV entry inh = qHTS for inhibitors of binding or entry into cells for Marburg Virus. Marburg virus pseudotyped entry inhibition, cell reporter. Potency, µM (top dose mostly 37.8 µM), for the others: at the highest dose activity change, negative = inhibition, actives largely listed as inhibitors. 1.8% of 300,000 active. AID 540276, 2011; calls by dose curve; tested in HEK293 cells; also: potency is read from the fitted curve at half-maximal effect; % is scaled to controls: 0 for no effect and ±100 for the full control effect
# An asterisk follows results filed as active; ? = inconclusive; / = no result given; + = active, no number; ! = not active in a repeat; [ ] = another dose, or the depositor's remark.
SMILES,Shiga toxin inh,LASV entry inh,Cycloheximide cs,AMA1-RON2 inh,MARV entry inh
COc1ccccc1NC(=O)c1ccc(NC(=O)c2cc3c(s2)CCC3)cc1,-10.1,-25.1%,-8.4,-5.4%,?
COc1ccc(CC(=O)N/N=C/c2ccc(-c3ccc(F)cc3)o2)cc1OC,-2.2,?,-1.8,-1.6%,?
Cc1nn(-c2ccccc2)c(C)c1C(=O)OCC(=O)c1c(N)n(CC(C)C)c(=O)n(C)c1=O,-8.9,6.51µM*,-1.6,-6.6%,?
COc1ccccc1-c1cc(C(=O)N2CCCC2)no1,84.4*,-26.6%[46.1 µM],33.7*,-2.9%,?
CC1CC(C)CN(S(=O)(=O)c2ccc(C(=O)Nc3sccc3C(N)=O)cc2)C1 (centres undefined),-2.2,/,-1.1,8.0%,/
CC1(C)CCc2cc(S(=O)(=O)N3CCN(S(=O)(=O)c4c(F)cccc4F)CC3)ccc2O1,-6.1,/,-4.2,/,/
Cc1ccc(O)c(NC(=O)c2noc(C(C)C)c2[N+](=O)[O-])c1,48.7,/,42.3*,23.8%,/
O=C(O)CCSc1ccc2ccccc2n1,29.9*!,-8.7%,13.2,-0.1%,-1.8%[46.1 µM]
Cc1ccc(NC(=O)c2ccc3c(c2)OCO3)cc1Cl,90.4*,/,45.3*,0.9%,/
CC(=O)Nc1cccc(NC(=O)c2ccc3[nH]c(C)c(C)c3c2)c1,56.1*,?,20.4*,9.2%,-4.9%[46.1 µM]
COc1ccc2nc(NC(=O)c3cccs3)sc2c1,77.4*,?,43.8*,-0.6%,6.31µM*
CCCCN=C(C)c1c(O)c2ccccc2oc1=O,64.6,-0.1%,32.0*,0.3%,?
CCc1ccc(-c2nc(CS(=O)CC(=O)NC3CCCCCC3)c(C)o2)cc1 (centres undefined),14.8,/,14.4*,1.0%,/
CCOC(=O)c1oc2cccc(O)c2c1C,62.9*,29.5%,31.7*,-4.6%,?
COc1cc(SC)ccc1C(=O)Nc1nc2ccccc2[nH]1,-22.5,?,-12.3,5.4%,?
O=C(NN=C1CCCC1)c1[nH]c2ccc(Br)cc2c1-c1ccccc1,-2.1,?,-1.8,55.3%,8.91µM*
Cc1noc(C)c1COc1ccccc1C(=O)Nc1cccc(S(=O)(=O)N(C)C)c1,/,0.0%,/,6.2%,-16.6%
Cc1ccc(NCCC(=O)c2cccc([N+](=O)[O-])c2)c(C)c1,0.0,?,35.0*,?,20.7%
COC(=O)[C@]1(C)N[C@H](CN(C)C(C)=O)[C@@H]2C(=O)N(Cc3ccccc3)C(=O)[C@@H]21,/,/,/,-4.8%,/
CCC(=O)N(CC)c1nc(-c2ccc(OC)cc2)cs1,84.4*,12.0%,60.8*,21.5%,?
O=C(CN1C(=O)S/C(=C\C=C\c2ccccc2)C1=O)Nc1ccc(C(=O)O)cc1,14.3,/,5.4,9.2%,/
c1ccc2sc(-c3ccc4c(c3)OCO4)nc2c1,51.7*,9.2µM*,33.6*,67.2%,?
CN1CCN(c2ccc(NC(=O)c3ccc([N+](=O)[O-])o3)cc2Cl)CC1,55.1,?,29.0*,1.1%,11.2µM*
CSC1=NSC2=NC(=O)/C(=C/c3coc4ccc(O)cc4c3=O)C(=N)N12,-29.2,14.0%,-2.1,7.6%,0.8%
CCOc1ccccc1O[C@H](c1ccccc1)[C@H]1CNCCO1,/,/,/,15.1%,/
SMILES,Shiga toxin inh,LASV entry inh,Cycloheximide cs,AMA1-RON2 inh,MARV entry inh
CCOC(=O)[C@]12Cc3cc(C)ccc3[C@H]1N(C1CCCCC1)C(=O)c1cc(OC)ccc12,/,/,/,3.4%,/
O=C(NC(=S)NN1CCCCC1c1cccnc1)c1ccc(Cl)cc1Cl (centres undefined),3.4,-18.5%[46.1 µM],1.1,74.1%,-7.5%[46.1 µM]
Cc1ccc(C(=O)Nc2sc(C(=O)N(C)C)c(C)c2C#N)cc1,20.0,6.2%,-0.6,16.0%,-0.8%
OC1CCN(c2c3c(nc4cc(-c5cccc(F)c5)nn24)CCCC3)CC1,81.5,-24.1%,32.6*,5.5%,?
CCNC(=S)N/N=C/c1sc(N2CCCCC2)nc1-c1cccs1,+,-3.3%,30.0*,51.1%,16.6%
CN1CCc2nc3sc(C(=O)Nc4ccccc4C(F)(F)F)c(N)c3cc2C1,/,15.6%[46.1 µM],/,/,-2.8%[46.1 µM]
COc1ccc(OC)c(NC(=O)c2csc(Cl)c2OC)c1,13.8,/,21.4*,-4.8%,/
CCC(c1nnnn1CS(=O)(=O)c1ccc(C)cc1)N1CCN(c2nc3ccccc3s2)CC1 (centres undefined),24.2,?,16.3,6.1%,8.2µM*
NC(=O)c1sc2nc3c(cc2c1N)CCCCCC3,52.5*,9.2%,31.1*,-19.0%,16.4%[46.1 µM]
C/C(CC(=O)Nc1ccc(C)c(Cl)c1)=N\NC(=O)c1ccccn1,77.0*,10.6%[46.1 µM],50.8*,25.9%,-26.2%[46.1 µM]
COc1ccc(C(=O)NC2CCN(CC(=O)Nc3cccc(OC)c3)CC2)cc1,/,/,-1.8,6.7%,/
O=C(COC(=O)c1ccccc1NC(=O)C1CC1)c1ccc2c(c1)OCCO2,75.3*,/,53.7*,/,-4.0%
COc1ccc(C2(c3ccc(OC)cc3)NC(=O)N(CC(=O)N(C)C)C2=O)cc1,-1.5,-7.3%[46.1 µM],-2.0,0.2%,-16.7%[46.1 µM]
CC(C)(C)c1ccc(OCCC(=O)Nc2cccc(S(=O)(=O)NC3=NCCCCC3)c2)cc1,/,10µM*,/,-9.9%,?
COc1cccc(NC(=O)C(C)n2c(=O)cc(C(F)(F)F)c3c(C)nn(C)c32)c1 (centres undefined),/,3.0%[46.1 µM],/,/,/
N#Cc1ccccc1COC(=O)c1cccc(S(=O)(=O)N2CCCC2)c1,/,0.4%[46.1 µM],/,25.2%,?
Cc1cc(O)c(-c2cc(C(=O)Nc3cccnc3)[nH]n2)cc1C,52.4*,/,43.4*,87.5%,/
Cc1ccc(C(=O)NNC(=O)c2ccccc2OCc2c(C)noc2C)cc1,/,5.7%,/,60.5%,3.55µM*
O=C(c1ccccc1)c1cc2ccccc2oc1=O,59.6*,24.2%[46.1 µM],37.1,-1.9%,-1.0%[46.1 µM]
Cc1nc(C/C(=N\N)c2ccc(O)cc2O)cs1,63.9,10.0%,24.5*,38.3%,0.6%
COc1ccccc1Oc1ccc(NC(=O)Cc2ccccc2)cc1,/,/,/,5.6%,/
O=C(NNC(=O)c1cccc2ccccc12)c1ccc(Br)cc1,/,15.0%,/,48.9%,?
COc1ccc2[nH]c3c(c2c1)CCN1C(=O)C(CC(=O)NCCCn2ccnc2)C[C@H](C(=O)N2CCCCC2)[C@@]31CCc1ccccc1 (some centres undefined),/,/,/,-5.0%,0.0%
CCCCC(CC)C(=O)Nc1ccc(Nc2ccccc2)cc1 (centres undefined),-6.9,-1.9%,3.9,-3.3%,-2.1%
CCN1CCN(C(=O)c2cc(COc3ccc(C(C)=O)cc3OC)on2)CC1,75.0*,?,42.7*,-0.3%,?
SMILES,Shiga toxin inh,LASV entry inh,Cycloheximide cs,AMA1-RON2 inh,MARV entry inh
CCN(C(=O)Cn1cnc2onc(-c3ccc(F)cc3)c2c1=O)c1cc(C)ccc1C,/,24.0%[46.1 µM],/,/,/
CN(C)/C(=N\S(=O)(=O)c1ccc(Br)cc1)c1ccccc1,-17.6,-9.0%[46.1 µM],0.4,-4.5%,?
CC(=O)NNc1nc2ccccc2s1,9.7,?,1.4,63.6%,0.8%
COc1cccc(C(=O)Nc2ccccc2)c1,63.9*,3.0%,35.3*,-14.0%,9.1%
CCCC/C=C/[C@H](c1ccccc1)[C@H](CO)Cc1ccc2ccccc2c1,1.3,/,13.3,/,/
Cn1ncc(Cl)c1C(=O)Nc1cccc(Cl)c1,7.3,?,9.7,5.4%,11.6%
COc1ccc(-c2csc(NCc3ccco3)n2)cc1C,114.1*,-3.9%,23.8*,-28.2%,4.0%
COc1cc(C(=O)N=C2SC3CS(=O)(=O)CC3N2c2ccccc2)cc(OC)c1OC (centres undefined),-5.1,/,-1.7,-5.1%,/
CCN(CC)C(=O)Oc1ccc2c(c1)O/C(=C\c1ccco1)C2=O,48.6*,29.9%[46.1 µM],27.4*,-12.6%,?
